Among the data in the supplement of paper PMC8253809 are growth inhibition values, retold here.

“And” between values parts separate entries of the source, which are not always exact repeats. Identical values can stand only once.

Holding throughout (experiment): growth inhibition (% activity, log2 RLU normalised to DMSO / staurosporine); higher = more growth inhibition
Holding throughout (conditions): 33 µM

One test concerns DIPGX29 (H3.3 K27M diffuse intrinsic pontine glioma line). The essentials: (§1)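 Cells (pHGG lines and H9-derived neural stem cells) were plated on Geltrex-coated 384-well plates and exposed to approved drugs at a single final concentration of about 33 μM, in triplicate, for 7 days at 37 °C, 5% CO2. Log2-transformed CellTiter-Glo luminescence was normalised per plate to % activity between solvent and positive control wells, and the growth-inhibition value is the median over replicates.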

Another test has as its system DIPGX37 (H3.3 K27M diffuse intrinsic pontine glioma line). The essentials: as §1
Another test has as its system DIPGX7 (H3.3 K27M diffuse intrinsic pontine glioma line). In a few lines: as §1
The subject of the next test is DIPGX9 (diffuse intrinsic pontine glioma line). In a few lines:
as §1

The test system of another test is HGGX39 (paediatric high-grade glioma line). The essentials:
as §1

The test system of another test is HGGX6 (H3.3 G34R paediatric high-grade glioma line). In a few lines:
as §1

The next test deals with HNSC. The essentials: as §1
A further test concerns SUDIPGIV (diffuse intrinsic pontine glioma line)
The essentials: as §1

Another test relates to SUDIPGVI (diffuse intrinsic pontine glioma line)
The essentials:
as §1

Another test relates to SUDIPGXIII (diffuse intrinsic pontine glioma line)
In a few lines:
as §1

Regarding `CCCCCCCN(CC)CCCC(O)c1ccc(NS(C)(=O)=O)cc1` (stereo unspecified), the growth inhibition was -0.358% in the test with DIPGX29; 0.859% with DIPGX37; 2.25% with DIPGX7; 1.97% with DIPGX9; 2.78% in the test with HGGX39; 0.985% in the test with HGGX6. Further, the growth inhibition in the test with HNSC was -2.1%; in the test with SUDIPGIV, 0.633%; with SUDIPGVI, 1.61%.

On to `COc1cc2c(cc1OC)CC(=O)N(CCCN(C)C[C@H]1Cc3cc(OC)c(OC)cc31)CC2`, for which the growth inhibition was -0.791% with DIPGX29; 1.83% in the test with DIPGX37; 1.52% in the test on DIPGX7; 1.21% in the test with DIPGX9; 2.26% with HGGX39; 0.769% in the test on HGGX6. Further, the results for the growth inhibition in the test with HNSC, in the test with SUDIPGIV and with SUDIPGVI were 7.75%, 0.5% and 1.04%, respectively.

For `C=C(c1ccc(C(=O)O)cc1)c1cc2c(cc1C)C(C)(C)CCC2(C)C`, the growth inhibition in the test on DIPGX29 was 8.85%; with DIPGX37 it was -3.45%; in the test on DIPGX7 it was 11%; in the test with DIPGX9, 10.4%; in the test on HGGX39, 12.4%; with HGGX6, 9.38%. Also, the growth inhibition with HNSC was 14.6%; with SUDIPGIV, 6.25%; in the test on SUDIPGVI, 9.87%.

As for `C=Cc1c(C)c2cc3nc(cc4[nH]c(cc5nc(cc1[nH]2)C(C)=C5CCC(=O)O)c(CCC(=O)OC)c4C)C1(C)C3=CC=C(C(=O)OC)C1C(=O)OC` (stereo unspecified), the growth inhibition was 0.0791% in the test on DIPGX29; -1.21% in the test on DIPGX37; 0.254% with DIPGX7; -0.022% with DIPGX9; 1.95% in the test on HGGX39; 0.712% in the test with HGGX6. Further, the growth inhibition in the test on HNSC is 2.35%; in the test with SUDIPGIV it was -0.469%; in the test with SUDIPGVI it was -1.11%; in the test on SUDIPGXIII, -2.15%.

Consider `CC(C)[C@H]1CC[C@H](C(=O)N[C@H](Cc2ccccc2)C(=O)O)CC1`, for which the growth inhibition in the test on DIPGX29 is -0.743%; in the test with DIPGX37, 0.294%; with DIPGX7, 0.0113%; with DIPGX9 it was 0.231%; in the test with HGGX39, 1.32%; with HGGX6 it was 1.09%. Also, the growth inhibition in the test on HNSC was -0.0956%; with SUDIPGIV, -1.21%; in the test with SUDIPGVI it was -0.179%.

`CC(O)(P(=O)(O)O)P(=O)(O)O`: the growth inhibition in the test on DIPGX29 is -0.191%; in the test on DIPGX37, 1.06%; in the test with DIPGX7, -0.11%; in the test on DIPGX9 it was -0.168%; in the test with HGGX39, -1.7%; in the test on HGGX6 it was 1.43%. The growth inhibition was -0.64% in the test with HNSC, -0.506% with SUDIPGIV, 1.73% with SUDIPGVI and 0.673% in the test on SUDIPGXIII.

Consider `Cc1c(Nc2ncccc2C(=O)O)cccc1C(F)(F)F`, for which the growth inhibition with DIPGX29 came to 0.454%; in the test on DIPGX37 it was 2.84%; in the test on DIPGX7, 0.522%; in the test on DIPGX9, 1.64%; with HGGX39, 1.78%; in the test on HGGX6, 3.08%. The growth inhibition with HNSC was 1.18%; in the test with SUDIPGIV, -3.76%; in the test with SUDIPGVI, 2.1%.

Consider `CC1(C)S[C@@H]2[C@H](NC(=O)[C@H](N)c3ccc(O)cc3)C(=O)N2[C@H]1C(=O)O`, for which the growth inhibition in the test with DIPGX29 was -2.54% and 1.43%; with DIPGX37 it was -2.93% and 3.86%; in the test on DIPGX7 it was -1.48% and 1.69%; with DIPGX9, 0.486% and 1.84%; with HGGX39 it was 0.0264% and 2.87%; with HGGX6 it was 0.163% and 3.37%. For the same compound, the growth inhibition was -3.3% and 1.46% in the test on HNSC; -1.85% and 0.698% with SUDIPGIV; -2.12% and 2.79% in the test on SUDIPGVI; 7.41% and 0.66% in the test with SUDIPGXIII.

With `C#C[C@]1(O)CC[C@H]2[C@@H]3CCC4=CC(=O)CC[C@@H]4[C@H]3CC[C@@]21C`, the growth inhibition in the test with DIPGX29 was -0.22%; in the test on DIPGX37, 3.5%; in the test on DIPGX7, 1.4%; with DIPGX9 it was 2.42%; with HGGX39, 4.07%; in the test with HGGX6, 7.23%. Further, the growth inhibition is 6.68% in the test with HNSC, -0.735% with SUDIPGIV and 0.661% in the test with SUDIPGVI.

With `Oc1c(Br)cc(Br)c2cccnc12`, the growth inhibition was -0.427% with DIPGX29; 0.213% in the test with DIPGX37; 1.4% with DIPGX7; 1.88% with DIPGX9; 2.61% in the test on HGGX39; 1.93% with HGGX6. The growth inhibition with HNSC was -0.441%; in the test on SUDIPGIV, 0.619%; in the test on SUDIPGVI it was 2.93%.

As to `Cc1onc(-c2ccccc2)c1-c1ccc(S(N)(=O)=O)cc1`, the growth inhibition amounted to 0.8% in the test with DIPGX29; 1.05% in the test on DIPGX37; 0.883% with DIPGX7; 0.672% in the test with DIPGX9; 3.67% in the test with HGGX39; 2.37% with HGGX6. The results for the growth inhibition with HNSC, in the test with SUDIPGIV and with SUDIPGVI were -0.462%, -2.73% and 2.54%, respectively.

As to `CCn1cc(C(=O)O)c(=O)c2ccc(C)nc21`, the growth inhibition in the test on DIPGX29 was -2.16%; in the test with DIPGX37, -2.18%; in the test with DIPGX7 it was -0.91%; in the test with DIPGX9 it was 0.0696%; in the test with HGGX39, -0.871%; with HGGX6, 0.278%. The growth inhibition in the test with HNSC is -2.82%; with SUDIPGIV, -0.499%; with SUDIPGVI it was -1.38%.
